Only some compounds are listed: those with a hit (about 2.6% of all), similar ones and a draw of the others.
LT uptake inh – anthrax lethal toxin internalization inhibition | Cells, anthrax lethal toxin internalization, FRET ratio (460/530) | Potency, µM (series often up to 40 µM), inactives show top-dose activity change, negative = inhibition, hits mostly inhibitors | hit rate 0.67% among 70,000 | AID 912; also: % is scaled to controls: 0 for no effect and ±100 for the full control effect; nearly all actives have a fitted effect of over 50% in size
AmpC nodet inh – blocks E. coli AmpC beta-lactamase in absence of detergent. P00811. AmpC nitrocefin hydrolysis, absorbance 480 nm, no detergent. Potency, µM (highest dose often 28.7 µM), for inactives: top-dose activity change, negative = inhibition. hit rate 1.8% among 71,000; also: % of control where 0% means no effect
Target sequence (P00811 whole entry, looked up): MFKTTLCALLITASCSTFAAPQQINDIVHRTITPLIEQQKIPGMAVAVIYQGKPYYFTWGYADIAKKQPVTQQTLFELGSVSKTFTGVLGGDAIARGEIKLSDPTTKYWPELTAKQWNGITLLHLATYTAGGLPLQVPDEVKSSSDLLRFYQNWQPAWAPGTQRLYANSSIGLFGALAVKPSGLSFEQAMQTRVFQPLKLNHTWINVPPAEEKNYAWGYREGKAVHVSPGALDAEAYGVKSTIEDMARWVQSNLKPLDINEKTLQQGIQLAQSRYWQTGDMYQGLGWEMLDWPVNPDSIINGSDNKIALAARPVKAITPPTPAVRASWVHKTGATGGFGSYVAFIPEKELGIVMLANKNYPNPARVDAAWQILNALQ
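AmpC in 20 mM phosphate buffer pH 7.0 was preincubated 15 min at room temperature with compounds. Nitrocefin (800 uM stock) was then added and hydrolysis followed at 480 nm every 20 s for 4 min.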
Prx2 Sm inh – inhibitors of Schistosoma mansoni peroxiredoxin 2; S. mansoni Prx2 activity coupled to TGR/GSH (TGR is thioredoxin glutathione reductase), NADPH fluorescence loss, qHTS; Potency, µM; AID 448; hit rate 0.07% among 65,000
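Enzyme mix: 100 uM NADPH, 25 nM TGR, 700 uM GSH, 50 nM Prx2 in 100 mM phosphate pH 7.4, 10 mM EDTA, 0.01% Tween-20. 15 min RT with compound; NADPH/GSH added, H2O2 starts reaction; NADPH fluorescence read 8 min.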
AmpC inh det – blocks E. coli AmpC beta-lactamase in presence of detergent; P00811; purified AmpC, nitrocefin hydrolysis with detergent; Potency, µM (titrated, usually from 28.7 µM), without a hit: top-dose activity change, negative = inhibition; hit rate 0.09% among 71,000; AID 584; active = well fitted curve in the direction sought with a large enough effect; inconclusive = small, poorly fitted or top-dose-only effect; also: % is scaled to controls: 0 for no effect and ±100 for the full control effect
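E. coli AmpC (5.3 nM) in 20 mM phosphate pH 7.0 with 0.01% Triton X-100, preincubated 15 min RT with compound; nitrocefin (2 uL of 800 uM stock) hydrolysis followed by 480 nm absorbance every 20 s over 4 min.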
* hit, by the source's call; ? = inconclusive; · = no result given; ! = not active in a repeat; [ ] = dose if it differs, or a comment. Unless noted, calls follow the shape of the full dose curve. Potency is read from the fitted curve at half-maximal effect.

SMILES | LT uptake inh | AmpC nodet inh | Prx2 Sm inh | AmpC inh det
Cc1ccc(CNC(=O)C2CCCN(S(=O)(=O)c3cccnc3)C2)cc1 (stereo not given) | -9% | 26% | >57 | -3%
C=CC[C@@H]1C=C[C@@H](O/N=C2/[C@H]3O[C@@H]3[C@@H](O)[C@H]3[C@H]2CCn2c(=O)n(-c4ccccc4)c(=O)n23)[C@@H](CO)O1 | 14%[8 µM] | · | · | ·
O=C(NCc1ccc2c(c1)OCO2)C1CCCN(S(=O)(=O)c2cccc3nonc23)C1 (stereo not given) | -6% | 10µM*[single pt active] | >57 | 19%
CCOc1ccccc1NC(=O)CCC(=O)Nc1ccc2nc(N3CCN(C)CC3)cc(C)c2c1 | 13µM* | 100% | >57 | 0%
N[C@H](Cc1cccc(-c2ccccc2CP(=O)(O)O)c1)C(=O)O | 4% | 4% | >57 | -2%
O=C(CC1CCCCC1)N1CCN(c2ccccn2)CC1 | -3% | 17% | >57 | -3%
Cc1ccccc1-c1noc(-c2ccc(O)cc2)n1 | 10µM* | -7% | · | -3%
Cc1ccc2oc(=O)c3cnn(CC(=O)N4CCCc5ccccc54)c3c2c1 | 14% | 36% | · | 6%
O=C(Nc1ccc2c(c1)OCO2)C1Cc2ccccc2CN1S(=O)(=O)c1cccs1 (stereo not given) | ? | 10µM*[single pt active] | >57 | -6%
Cc1ccccc1OCc1nc(-c2ccc(NC(=O)c3ccco3)cc2)no1 | ? | -4% | >57 | 1%
CCNc1ncc2nc(-c3cc(F)cc(F)c3)c(=O)n(CCc3ccccc3)c2n1 | ? | 8% | >57 | -4%
CCCCCS(=O)(=O)CCCCCCCCCCn1c(-c2ccc(O)cc2)c(C)c2cc(O)ccc21 | 5µM* | · | · | ·
COc1ccccc1N1CSC2=C(C#N)C(c3ccc(SC)cc3)CC(=O)N2C1 (stereo not given) | ? | 2.5µM* | >57 | 11%
CC(C)C[C@@H](CC(=O)N[C@@H](CCC(=O)O)CC(=O)O)NC(=O)[C@@H]1CNCC[C@H]1NC(=O)C[C@H](CCCN)NC(=O)C[C@H](CO)NC(=O)[C@@H]1CNCC[C@H]1N | 0% | 11% | >57 | -7%
CCOC(=O)c1cc(-c2ccc(F)cc2)n(CC(=O)Nc2nccs2)c1C | 10µM* | 3.2µM*[single pt active] | >57 | 10%
CCn1c2ccccc2c2nnc(SCCCn3c(=O)[nH]c4ccccc43)nc21 | 7.9µM* | 28% | · | -2%
Cc1c(NC(=O)CCCCCN2C(=O)C3C4C=CC(C4)C3C2=O)c(=O)n(-c2ccccc2)n1C (stereo not given) | 2% | 2.5µM*[single pt active] | >57 | 11%
O=C(CSc1nccc2ccccc12)N1CCN(c2ccccn2)CC1 | 5µM* | 17% | >57 | 10%
O=C(Cc1ccccc1)Nc1nc2ccc(Cl)cc2c2nc(-c3ccco3)nn12 | ? | -7% | >57 | -3%
CCSC1(SCC)N=C(N)C2(C#N)C(c3ccccc3)NC3=C(CCC3)C12C#N (stereo not given) | ? | 8% | >57 | -3%
CSc1ccc(C2Nc3ccccc3-c3cc(C)nn32)cc1 (stereo not given) | 13µM* | 3% | >57 | 2%
O=C(O)[C@@H](O)[C@@H](O)[C@H](O)C(=O)CO | -3%[8 µM] | 2%[5.75 µM] | >57 | -4%[5.75 µM]
COC(=O)C1=C(C)NC2=C(C(=O)CC(C)(C)C2)C1c1cccc(C)n1 (stereo not given) | 28% | 0% | >57 | 11%
CN(C)c1ccc(-c2ccc3ncnc(N(C)Cc4ccco4)c3c2)cc1 | 10µM* | 38% | >57 | -2%
COc1ccc(C(=O)C(CN2CCOCC2)c2ccccc2)cc1F (stereo not given) | 16µM* | 76% | >57 | -2%
SMILES | LT uptake inh | AmpC nodet inh | Prx2 Sm inh | AmpC inh det
C=C(C)[C@H]1[C@H]2OC(=O)[C@@H]1[C@]1(O)C[C@H]3O[C@]34C(=O)O[C@H]2[C@]14C | 1% | -5% | >57 | 2%
O=C(Nc1nc(-c2cccs2)cs1)c1ccc(Cl)s1 | 10µM* | ? | >57 | 12%
Cc1nc(NCc2ccccc2)c2nc(-c3ccccc3)n(C3CCN(Cc4ccccc4)C3)c2n1 (stereo not given) | ? | 70% | · | 15%
CO[C@@H]1COC(=O)[C@@H](C)COC(=O)[C@@H](C)NC(=O)C/C=C\[C@@H]1C | 8%[8 µM] | · | · | ·
COc1ccc(S(=O)(=O)Cc2ccc(C(=O)NCc3ccccn3)o2)cc1 | ? | 4µM*[single pt active] | >57 | 11%
CCCN1C(=O)c2cc(C(=O)NCCc3cccc(C)c3)ccc2C1O (stereo not given) | ? | 4µM*[single pt active] | >57 | 17%
COCCn1c(=O)cnc2cnc(N3CCN(C)CC3)nc21 | -6% | 4% | >57 | -2%
C=CCn1c(SCCCC)nc(O)cc1=O | -3% | 4µM*[single pt active] | >57 | 11%
C[C@H](CN(C)C)C(=O)c1ccccc1C(=O)O | 5%[8 µM] | -3%[5.75 µM] | >57 | -4%[5.75 µM]
O[C@@H]1CC[C@H]2Cc3ccccc3N=C21 | 18% | -5% | >26 | 2%
FC(F)(F)c1ccccc1-c1nc(N2CCOCC2)c2ccccc2n1 | -6% | 42% | >57 | 4%
O=C(Nc1ccc2c(c1)OCCO2)c1ccco1 | 10µM* | 3% | >57 | 9%
N#Cc1c(N)nc2c(c1-c1ccc3c(c1)OCO3)CCCCCC2 | -25% | 8% | >57 | 0%
C=C1C[C@@]23C[C@]1(O)CC[C@@H]2[C@]12C=C[C@@H](O)[C@@](C)(C(=O)O1)[C@@H]2[C@@H]3C(=O)O | ? | -8% | >57 | 0%
Cc1ccc2oc(=O)c3cc(C(=O)NCc4ccco4)sc3c2c1 | ? | 4µM*[single pt active] | >57 | 10%
CN1CCN(c2ccnc(-c3ccoc3)n2)CC1 | -13% | 36% | ? | 4%
c1nc(N2CCNCC2)c2cc(-c3ccc4c(c3)OCO4)ccc2n1 | 7% | 15% | >57 | 7%
Cc1ccc(S(=O)(=O)Oc2ccc(N=Nc3ccc(-c4ccc(N=Nc5c(O)ccc6cc(S(=O)(=O)O)cc(S(=O)(=O)O)c56)c(C)c4)cc3C)cc2)cc1 | 16µM* | 0.32µM* | · | -6%
CCOC(=O)C1CCCN(c2c(N3CCN(C4CCCCC4)CC3)c(=O)c2=O)C1 (stereo not given) | -12% | 59% | >57 | 9%
CCNc1ncc2nc(C)c(=O)n(-c3ccc(OC)cc3)c2n1 | -29% | 15% | >57 | -4%
COc1cc([C@H](O)CO)ccc1O | -7% | -12% | >57 | -1%
CC(=O)OC[C@@H]1O[C@@H](O/N=C2/C[C@@H](O)[C@@H](O)[C@@H]3[C@@H]4C(=O)N(c5cccc(Oc6ccccc6)c5)C(=O)[C@H]4CC[C@H]23)[C@H](OC(C)=O)[C@H](OC(C)=O)[C@@H]1OC(C)=O | -4%[0.32 µM] | · | · | ·
Cc1cccc(OCC(O)CN2C(C)(C)CC(O)CC2(C)C)c1C (stereo not given) | -3% | 15% | >57 | -1%
CCOC(=O)CS(=O)(=O)c1nc(-c2ccccc2)cc(C(F)(F)F)n1 | 3.2µM* | -3% | >57 | -8%
COCC(=O)N1CCC[C@@]2(CCN(C(c3ccccc3)c3ccccc3)C2)C1 | 16% | 125% | >57 | 2%
CCCOc1nc(N)c(C#N)c(-c2ccccc2F)c1C#N | 7.9µM* | 0% | >57 | -3%
CCc1ccccc1S(=O)(=O)Cc1ccc(C(=O)NC(C)C)o1 | -12% | 13% | >57 | 5%
CCCNC(=O)CS(=O)Cc1nc(-c2ccccc2C)oc1C (stereo not given) | ? | 4µM*[single pt active] | >57 | 13%

Assay outcomes from PubChem.
